Screens deposited in PubChem BioAssay by The Scripps Research Institute Molecular Screening Center.
SRC2 inh: inhibits human steroid receptor coactivator 2; Q15596; HEK293 GAL4-SRC2 luciferase reporter, luminescence; inhibition, % at 9 µM; 0.17% of 370,000 active;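 active = inhibition above the mean inhibition of all tested compounds plus 3 SD, set per campaign, cut at about 52% in these data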;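 also: 0% = DMSO treated cells and 100% = cells given Gossypol at 36 µM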
LRH-1 inv ag: NR5A2 inverse agonism in reporter assay; O00482; HEK293T StAR-luciferase reporter, LRH-1 transfected, 24 h; inhibition, % at 3.6 µM; 0.13% of 360,000 active; AID 602396;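 active = inhibition above the mean inhibition of all tested compounds plus 3 SD, cut at about 73% in these data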;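 also: 0% = DMSO wells and 100% = reporter-only cells lacking LRH-1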
NR2F2 inh: inhibitors of human COUP-TFII (NR2F2) | HEK293T NGFI-A luciferase reporter, luminescence | inhibition, % at 8.6 µM | 0.7% of 370,000 active;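 active = inhibition above a per-plate cutoff, mean inhibition of test wells between control levels plus 3 SD, cut at about 38% in these data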;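 also: cells cotransfected with COUP-TFII expression vector driving the NGFI-A reporter; 0% = median of COUP-TF2 test wells and 100% = reporter-only cells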
SRC1 inh: inhibitors of human steroid receptor coactivator 1 (SRC1); AID 588354; inhibition, % at 3.6 µM; 0.12% of 360,000 active; Q15788; HEK293 GAL4-SRC1 luciferase reporter, luminescence;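 active = inhibition above the campaign mean plus 3 SD, with each screening campaign given its own cutoff, cut at about 60% in these data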;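 also: 0% = DMSO treated cells and 100% = gossypol at 36 µM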
SRC3 inh: human NCOA3 inhibition. HEK293 GAL4-SRC3 luciferase reporter, luminescence. inhibition, % at 3.6 µM. 0.17% of 360,000 active;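 active = inhibition above a per-campaign cutoff, the mean of all compounds plus 3 SD, cut at about 60% in these data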;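 also: 0% = DMSO-treated cells and 100% = gossypol-treated cells at 36 µM; higher means less SRC3-driven luciferase light from the GAL4 reporter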
VP16 Luc counter: counter-screen for COUP-TFII antagonists: inhibitors of VP16; shares compounds with NR2F2 inh; HEK293 Gal4-VP16 luciferase reporter, luminescence; inhibition, % at 8.5 µM; 25% of 2,500 active; in the data active = inhibition above about 13%
NR2F2 inh conf: confirmation of human COUP-TFII (NR2F2) inhibitors | shares compounds with NR2F2 inh | HEK293 NGFI-A luciferase reporter, luminescence | inhibition, % at 8.5 µM | 45% of 2,500 active | AID 687008;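 active = mean inhibition over three repeats above a set limit taken from the earlier primary screen, cut at about 38% in these data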;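 also: 100% = cells given the luciferase reporter alone without the COUP-TF2 vector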
Starred values were filed as active, the others as inactive; x = not tested or not shown. Hits are enriched below; roughly 0.81% of the tested compounds scored in any of these assays.

SMILES	SRC2 inh	LRH-1 inv ag	NR2F2 inh	SRC1 inh	SRC3 inh	VP16 Luc counter	NR2F2 inh conf
CCn1c2c(c(=N)c3c1CCC3)CCC2	32	-10	12	8	9	x	x
CCOCCCNC(=O)CN1N=C(c2ccc(C)cc2)CCC1=O	10	8	0	-22	0	x	x
O=C(OC12CCCN(C1)/C(=C/c1cccnc1)C2)c1ccc(F)cc1 (centres undefined)	7	x	41*	x	x	1	24
O=C(/C=C/c1ccco1)Nc1ccccc1C(=O)O	-64	-125	-62	-88	-71	x	x
O=C(Nc1cc(S(=O)(=O)N2CCCCC2)ccc1N1CCCCC1)c1ccncc1	-59	3	-22	-2	8	x	x
CCCCN(C)CCNC(=O)CN1C(=O)CSc2ccc(S(=O)(=O)N3CCOCC3)cc21	7	2	-17	10	1	x	x
NC(=S)N/N=C1\CCSc2ccc(Cl)cc21	14	23	37*	29	34	-1	33
COc1cccc2sc3ccc(C#CC4(O)CCCCC4)cc3c(=O)c12	-51	-147	-20	-77	-74	x	x
CCN(C(=O)CSc1nnc(-c2ccco2)n1CC)c1c(N)n(Cc2ccccc2)c(=O)[nH]c1=O	6	15	-1	2	12	x	x
OC[C@@H]1CN(Cc2ccccc2)C[C@H](n2cnc3c(NC4CC4)ncnc32)O1	-8	5	3	3	-8	x	x
CCOC(=O)C1CCCN(S(=O)(=O)c2ccc(S(=O)(=O)N(CC)CC)cc2)C1 (centres undefined)	17	43	68*	7	26	10	66*
COCCOC(=O)C1=C(C)NC2(O)c3ccccc3C(=O)C12O (centres undefined)	6	22	8	-5	10	x	x
O=C(c1ccc(Cl)cc1)C1CCN(c2ncnc3sccc23)CC1	x	x	69*	x	x	0	56*
COc1cccc(N2CCN(c3ncnc4c3cnn4-c3ccc(C)cc3C)CC2)c1	69*	64	97*	44	79*	27*	91*
Cc1cc(-n2c(C)cc(C(=O)CSc3ncnc4ccccc34)c2C)no1	29	41	54*	25	36	-4	60*
O=C(Nc1ccc(Cl)cc1)c1ccc(OC2CSC2)cc1	-30	-37	-26	-41	-22	x	x
O=C(c1ccc(Oc2ccc([N+](=O)[O-])cc2)cc1)N1CCCCCC1	8	1	47*	15	6	-5	14
O=C1CCCC/C1=C/Nc1cccc(C(F)(F)F)c1	-7	-23	-14	-16	0	x	x
CCC(=O)c1ccc(OCC(O)Cn2c(C)nc3ccccc32)cc1 (centres undefined)	29	20	59*	14	5	4	37
CCN(CC)S(=O)(=O)c1cccc(C(=O)Nc2ccc(C#N)cc2)c1	4	33	55*	9	20	-5	40*
Clc1cccc(CNc2nc(-c3ccccn3)nnc2-c2ccccc2)c1	x	x	38*	x	x	1	-34
O=C1CCCN2N=C(SCC(=O)Nc3cccc(C(F)(F)F)c3)SC2=N1	26	27	53*	20	18	0	50*
COc1cccc(NS(=O)(=O)c2ccc3c(c2)CCN3C(C)=O)c1	28	32	37	2	31	x	x
O=C(Nc1ccc2nc(-c3ccccc3)oc2c1)c1ccco1	-55	-30	-13	-48	-29	x	x
O=C(NCc1cccc(Cl)c1)c1cc(COc2ccc3ncccc3c2)on1	-3	17	68*	19	28	0	55*
SMILES	SRC2 inh	LRH-1 inv ag	NR2F2 inh	SRC1 inh	SRC3 inh	VP16 Luc counter	NR2F2 inh conf
O=C(COC(=O)C1CC(O)CN1S(=O)(=O)c1ccc(Cl)cc1)c1ccccc1Cl (centres undefined)	-1	14	3	-27	5	x	x
O=C(c1ccc(N2CCCCC2)c([N+](=O)[O-])c1)N1CCN(S(=O)(=O)c2ccccc2)CC1	20	12	13	5	-14	x	x
Cc1cccc(Oc2cc(NC(=O)c3ccccc3)cc([N+](=O)[O-])c2)c1	30	35	50*	12	23	-6	26
CC(C)N(Cc1nccn1C)C(=O)c1cc(COc2ccc3ncccc3c2)on1	-5	21	40*	9	7	-3	6
O=C(CNc1cccc(S(=O)(=O)N2CCCC2)c1)Nc1ccc(C(F)(F)F)cc1	15	14	40*	-7	15	6	29
O=S(=O)(c1ccc2c(c1)OCCO2)N1CCN(c2ncnc3sccc23)CC1	38	36	70*	4	27	3	53*
Brc1ccc2ncnc(NCc3ccccc3)c2c1	55*	41	58*	67*	64*	18*	49*
Cc1c(C(=O)OCC2CCCO2)[nH]c2c1C(=O)CC(c1ccc(N(C)C)cc1)C2 (centres undefined)	16	17	37*	3	3	-15	5
OCC1(Cc2ccccc2)CCN(Cc2cnc(-c3ccc(Cl)cc3)nc2)CC1	-50	-18	43*	-21	-17	-38	9
CCC(C(=O)NCc1ccccc1)n1c(CSCCOc2ccccc2)nc2ccccc21 (centres undefined)	75*	45	58*	x	x	8	23
CCOC(=O)c1c(CN2CCN(C)CC2)n(-c2ccccc2)c2cc(Br)c(O)cc12	3	-23	9	-11	22	x	x
Cc1[nH][nH]c(=O)c1C(c1ccc(N(C)C)c(Br)c1)c1c(C)[nH][nH]c1=O	-10	13	7	10	3	x	x
Cc1ccc2[nH]c3c(N4CCc5ccccc5C4)ncnc3c2c1	-8	-23	60*	-12	-6	-39	50*
CC(C)(C)c1ccc(C(=O)Nc2ccc(Oc3cccnc3)nc2)cc1	17	21	64*	23	13	-8	61*
Cc1ccc2[nH]c(=O)c3cc(C(=O)NC(C)C)sc3c2c1	18	7	-19	14	-21	x	x
C=CCN=c1scc(-c2ccc3c(c2)NC(=O)CO3)n1/N=C(\C)c1ccccn1	16	36	56*	-3	28	12	63*
COc1ccc2c(C=O)c[nH]c2c1	12	33	-6	-3	18	x	x
